# Screens: PubChem BioAssay, NMMLSC
# RGS16-Gao – modulates binding between human RGS16 and Galphao; O15492+P09471; bead-based flow cytometry RGS16-Galphao binding, fluorescence; actives lie on both sides; binding response (% of control), % at 10 µM; hit rate 0.38% among 220,000;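 note: Galphao activated by GDP with aluminum fluoride before binding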
# Target sequence (O15492 whole entry, looked up): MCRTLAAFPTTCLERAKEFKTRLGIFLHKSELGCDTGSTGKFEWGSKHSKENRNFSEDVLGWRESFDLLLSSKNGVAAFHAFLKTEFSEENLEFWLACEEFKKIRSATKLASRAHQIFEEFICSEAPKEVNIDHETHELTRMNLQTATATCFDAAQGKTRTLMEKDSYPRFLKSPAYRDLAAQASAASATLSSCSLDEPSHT
# Target sequence (P09471 whole entry, looked up): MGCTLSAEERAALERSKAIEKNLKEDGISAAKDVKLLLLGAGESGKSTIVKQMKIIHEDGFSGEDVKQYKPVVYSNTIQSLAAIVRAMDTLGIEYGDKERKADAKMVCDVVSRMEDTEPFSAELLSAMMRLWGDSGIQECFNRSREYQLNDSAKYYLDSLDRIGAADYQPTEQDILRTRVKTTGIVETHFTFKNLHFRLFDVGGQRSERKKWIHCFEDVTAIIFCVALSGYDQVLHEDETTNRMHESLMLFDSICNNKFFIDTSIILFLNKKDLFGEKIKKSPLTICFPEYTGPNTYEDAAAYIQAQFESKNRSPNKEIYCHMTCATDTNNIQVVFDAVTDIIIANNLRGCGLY
# RGS4-Gao reg – human RGS4-Galphao interaction regulation; Multiplexed bead flow cytometry, RGS4-Galphao binding; actives lie on both sides; AID 1415; hit rate 0.33% among 220,000; binding response (% of control), % at 10 µM; in the data active = binding response below about 49% or above about 150%; inactive = in between;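 note: fluorescent Galphao activated with aluminum fluoride binding bead-coupled RGS4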
# RGS7-Gao – modulates binding of RGS7 to human Galphao. P09471. Multiplexed bead flow cytometry; actives lie on both sides. binding response (% of control), % at 10 µM. hit rate 0.35% among 220,000. AID 1439; in the data active = binding response below about 49% or above about 150%; inconclusive = no clear call, values can overlap the other calls; inactive = in between;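 note: fluorescent Galphao held in activated GDP-AlF4 state binding bead-coupled RGS7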
# Avidin bead fluor – avidin bead compound fluorescence profile; Avidin beads, compound fluorescence 488/530 nm, flow cytometry; active compounds read high; fluorescence (KMESF) at 10 µM; hit rate 0.38% among 220,000; in the data active = fluorescence above about 47
# RGS8-Gao reg – regulators of human RGS8-Galphao interaction. multiplexed bead flow cytometry, RGS8-Galphao binding; actives lie on both sides. response (percent of control binding), % at 10 µM. hit rate 0.34% among 220,000; in the data active = response below about 60% or above about 140%; inactive = in between;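 note: Galphao activated as the GDP aluminium fluoride complex binding bead-coupled RGS8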
# GSH fluor – GSH bead compound fluorescence profile; hit rate 0.25% among 190,000; GSH beads flow cytometry, compound fluorescence 488/530 nm; active compounds read high; fluorescence (KMESF) at 10 µM; AID 1776; in the data active = fluorescence above about 89;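 note: glutathione beads carrying GST-tagged Bcl family fusion proteins plus one bare bead set; values are compound well signal with DMSO vehicle wells as background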
# RGS4-Gao HTS – modulates binding between human RGS4 and Galphao; shares compounds with RGS16-Gao; multiplexed bead flow cytometry, RGS–Galpha-o binding; RGS4–Galpha-o binding response, % at 10 µM; hit rate 99% among 1,600; AID 1504;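 note: fluorescently labeled Galpha-o bound to GDP with aluminium fluoride binding biotinylated RGS beads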
# Avidin counter – biotin-avidin bead binding disruption counter-screen | shares compounds with RGS16-Gao | streptavidin beads, fluorescein-biotin binding, flow cytometry | 1,700 tested, under 10 active | inhibition, % at 10 µM;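 active = inhibition above 50%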;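 note: median green fluorescence of gated singlet beads compared with DMSO control wells; 0% = DMSO wells and 100% = complete loss of bead fluorescence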
# RGS8-Gao confirm – confirmation of regulators of human RGS8-Galphao interaction | shares compounds with RGS16-Gao | bead-based flow cytometry RGS8-Galphao binding, fluorescence; actives lie on both sides | binding response (% of control), % at 10 µM | hit rate 3% among 1,700 | AID 1836; in the data active = binding response below about 72% or above about 130%; inactive = in between;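 note: Galphao activated as GDP AlF4 complex before binding bead RGS8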
# RGS7-Gao single – confirmation of regulators of human RGS7-Galphao interaction. shares compounds with RGS16-Gao. bead-based flow cytometry RGS7-Galphao binding; actives lie on both sides. response (percent of control binding), % at 10 µM. hit rate 7.8% among 1,700. AID 1837; in the data active = response below about 75% or above about 130%; inactive = in between;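 note: fluorescent Galphao activated with GDP and aluminum fluoride binding bead-coupled RGS7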
# RGS16-Gao conf – RGS16-Galphao interaction regulation, single point confirmation | shares compounds with RGS16-Gao | bead-based flow cytometry, RGS16-Galphao binding; actives lie on both sides | hit rate 4% among 1,700 | response (% of control binding), % at 10 µM; in the data active = response below about 74% or above about 130%; inactive = in between;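 note: Galphao activated as the GDP aluminium fluoride complex binding bead-coupled RGS16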
# RGS4-Gao confirm – confirmation of regulators of human RGS4-Galphao interaction; hit rate 4% among 1,700; RGS4-Galphao binding, multiplexed bead flow cytometry; actives lie on both sides; binding response (% of control), % at 10 µM; AID 1840; shares compounds with RGS16-Gao; in the data active = binding response below about 74% or above about 130%; inactive = in between
# RGS19-Gao single – confirmation of regulators of human RGS19-Galphao interaction | shares compounds with RGS16-Gao | bead-based flow cytometry RGS19-Galphao binding; actives lie on both sides | response (percent of control binding), % at 10 µM | hit rate 5% among 1,700 | AID 1841; in the data active = response below about 50% or above about 160%; inactive = in between;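 note: 100% = no compound control and 0% = blank background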
# The depositor's hits bear a star; ? = inconclusive; · = not tested or not shown; [ ] = remark or other dose. Most compounds without a hit are left out; they make up all but 1.2% or so of the library. Unless noted, the rule behind the calls is not given here.
SMILES,RGS16-Gao,RGS4-Gao reg,RGS7-Gao,Avidin bead fluor,RGS8-Gao reg,GSH fluor,Avidin counter,RGS8-Gao confirm,RGS7-Gao single,RGS16-Gao conf,RGS4-Gao confirm,RGS19-Gao single,others
Cc1ccc(-c2cc(C(=O)OCn3nnc4ccccc4c3=O)c3ccccc3n2)cc1,100,101,99,13,102,21,·,·,·,·,·,·,
O=C(CCC(=O)NNC(=O)COc1ccccc1)NCc1ccccc1,101,96,95,29,99,8,·,·,·,·,·,·,
O=C(CSc1nnc(NC(=O)c2ccco2)s1)Nc1ccccc1,101,99,?,8,99,14,·,·,·,·,·,·,
N=C1c2ccccc2CN1NC(=O)c1cccc(S(=O)(=O)N2CCOCC2)c1,236*[activator],116,114,10,126,12,2,108,165*[activator],126*[activator],127*[activator],324*[activator],RGS4-Gao HTS=116*
CCCCOc1ccc(C2=NNC(=O)CC2)cc1,103,100,100,11,98,13,·,·,·,·,·,·,
COc1cc(OC)c(OC)cc1NC(=O)CC1COc2ccccc2O1 (stereo unspecified),105,105,102,8,102,17,·,·,·,·,·,·,
O=C(NC(=S)N1CCN(C/C=C/c2ccccc2)CC1)c1ccc(Cl)nc1,97,99,?,6,96,·,·,·,·,·,·,·,
COCC(=O)NNS(=O)(=O)c1ccccc1[N+](=O)[O-],141,98,112,14,123,5,·,·,·,·,·,·,
Cc1ccc(OCCn2nc3ccccc3n2)c(C)c1,107,121,192*[activator],154*,96,8,0,101,105,106,106,88,RGS4-Gao HTS=121*
CCCc1ccc(C(=O)NC(=O)c2ccccc2O)cc1,32,33*,?,2,53*,·,-1,100,98,98,99,102,
CCN(CC)S(=O)(=O)c1ccc(OCCNS(C)(=O)=O)cc1,99,99,104,6,103,14,·,·,·,·,·,·,
O=C(c1cc(-c2cccnc2)nc2ccccc12)N1CCCc2ccccc21,13*,96,94,3,87,10,1,103,104,104,105,109,RGS4-Gao HTS=96*
COc1ccccc1NS(=O)(=O)c1cc(Cl)ccc1OC,218,125,129,37,144*[activator],17,0,104,103,107,104,98,RGS4-Gao HTS=125*
CCn1cc(C(=O)O)c(=O)c2cc(F)c(N3CCN(C(=S)NC(=O)c4ccccc4)CC3)cc21,90,90,?,8,93,·,·,·,·,·,·,·,
Cn1cccc1CC(=O)NNC(=O)Nc1cccc(Cl)c1,101,101,102,9,101,10,·,·,·,·,·,·,
CC12CCC(C(=O)Nc3nc4ccccc4s3)(OC1=O)C2(C)C (stereo unspecified),104,104,103,20,102,10,·,·,·,·,·,·,
CC(C)CCN1CC(C(=O)NCCC2=CCCCC2)CC1=O (stereo unspecified),103,101,99,6,104,14,·,·,·,·,·,·,
